Experimental data reported in PubChem BioAssay (EPA / NIEHS).
“And” between values parts separate entries of the source, which are not always exact repeats. Equal entries are not always repeated. Where a structure was tested more than once in an assay, its records may differ in their call. The source made the active and inactive calls. Rule for the calls: active = hit-call score of the fitted dose curve at least 0.9, where 1 is the maximum; inactive = score below 0.9.

assay: ATG_PXRE_CIS: Attagene CIS-FACTORIAL HepG2 Assay for human Pregnane X Receptor Element (PXRE) (AID 2282957); conditions: HepG2 Attagene CIS-FACTORIAL PXRE reporter, mRNA; actives raise or lower the signal
Procedure, shortened: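 Endogenous transcription factor activity in HepG2 was gauged through induction of reporter mRNA driven by a cis-regulating promoter element, sampled 24 h post-treatment. Activity was fitted in both directions against DMSO negative control.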

| SMILES | AC50 | outcome |
| --- | --- | --- |
| Clc1ccc(C(c2ccccc2Cl)C(Cl)(Cl)Cl)cc1 (stereo not given) | 3.54 µM (active) [middle of 4 runs] |  |
| N#Cc1ccc(N(CC(N)=O)CC(F)(F)F)cc1C(F)(F)F |  | inactive |
| O=S(=O)(O)C(F)(F)C(F)(F)C(F)(F)C(F)(F)C(F)(F)C(F)(F)F | 51.4 µM (active) [middle of 4 runs] |  |
| CCNc1nc(NC(C)C)nc(SC)n1 | 13.5 µM (active) |  |
| O=C(O)C(F)(F)C(F)(F)C(F)(F)C(F)(F)C(F)(F)C(F)(F)C(F)(F)C(F)(F)F | 22.7 µM (active) and 38.2 µM (active) and 13.6 µM (active) |  |
| CCSC(=O)N(CC)C1CCCCC1 | 12.3 µM (active) |  |
| Cc1cc2c3c(c1)C(c1ccccc1)=N[C@@H](NC(=O)c1ccncc1)C(=O)N3CC2 | 0.909 µM (active) |  |
| O=C(O)C(F)(F)C(F)(F)C(F)(F)C(F)(F)C(F)(F)C(F)(F)C(F)(F)C(F)(F)C(F)(F)F | 57.5 µM (active) | inactive |
| CCC(C)(c1ccc(O)cc1)c1ccc(O)cc1 | 1.13 µM (active) [middle of 4 runs] |  |
| ClC(Cl)=C(c1ccc(Cl)cc1)c1ccc(Cl)cc1 | 4.93 µM (active) [middle of 4 runs] |  |
| Cc1ccccc1O |  | inactive |
| C[C@]12CCC(=O)C=C1CC[C@@H]1[C@@H]2CC[C@]2(C)C(=O)CC[C@@H]12 | 15.2 µM (active) and 27.7 µM (active) and 15.3 µM (active) | inactive |
| CN(C)CCO | 100 µM (active) | inactive |
| CC#Cc1cc(C)nc(Nc2ccccc2)n1 | 26.5 µM (active) |  |
| CCC(C)c1cc([N+](=O)[O-])cc([N+](=O)[O-])c1O (stereo not given) |  | inactive |
| ClC1=C(Cl)[C@]2(Cl)[C@@H]3[C@H]4C[C@H]([C@@H]5O[C@H]45)[C@@H]3[C@@]1(Cl)C2(Cl)Cl | 1.58 µM (active) |  |

assay: ATG_PPRE_CIS: Attagene CIS-FACTORIAL HepG2 Assay for human Peroxisome Proliferator-activated Response Element (PPRE) (AID 2282958); conditions: HepG2 PPRE cis-element reporter, Attagene transcription factor profiling; actives raise or lower the signal
Procedure, shortened: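 In this cell-based multiplex, a PPRE cis element drives a reporter sequence in transiently transfected HepG2 cells. Following 24 h treatment, labeled cDNA amplicons are sized and quantified by capillary electrophoresis, with DMSO defining baseline.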

| SMILES | AC50 | outcome |
| --- | --- | --- |
| Oc1ccc(C(c2ccc(O)cc2)(C(F)(F)F)C(F)(F)F)cc1 | 11.1 µM (active) and 5.95 µM (active) and 16.8 µM (active) | inactive |
| CCCCCCCCCc1ccc(O)cc1 |  | inactive |
| CC(C)(c1ccccc1)c1ccc(O)cc1 | 22.6 µM (active) and 33.4 µM (active) | inactive |
| ClC1=C(Cl)[C@]2(Cl)[C@@H]3[C@@H](Cl)[C@H]4O[C@H]4[C@@H]3C1(Cl)C2(Cl)Cl |  | inactive |
| CCC(=O)O[C@H]1CC[C@H]2[C@@H]3CCC4=CC(=O)CC[C@]4(C)[C@H]3CC[C@]12C |  | inactive |
| NS(=O)(=O)C(F)(F)C(F)(F)C(F)(F)C(F)(F)C(F)(F)C(F)(F)C(F)(F)C(F)(F)F | 38.7 µM (active) and 25.8 µM (active) | inactive |
| Cc1cccc(C)c1N |  | inactive |
| O=C(O)C(F)(F)C(F)(F)C(F)(F)C(F)(F)C(F)(F)F |  | inactive |
| CCOC(=O)C(O)(c1ccc(Cl)cc1)c1ccc(Cl)cc1 |  | inactive |
| Cc1ccccc1[N+](=O)[O-] |  | inactive |
| O=C(N[C@H]1CN2CCC1CC2)c1cc2ccoc2cn1 |  | inactive |
| OCC(O)CO | 26.1 µM (active) | inactive |
| CCCN(CCC)N=O |  | inactive |
| CCC(C)(CC)c1cc(NC(=O)c2c(OC)cccc2OC)on1 |  | inactive |
| Clc1ccc(C(c2ccccc2Cl)C(Cl)(Cl)Cl)cc1 (stereo not given) |  | inactive |
| N#Cc1ccc(N(CC(N)=O)CC(F)(F)F)cc1C(F)(F)F |  | inactive |
| O=S(=O)(O)C(F)(F)C(F)(F)C(F)(F)C(F)(F)C(F)(F)C(F)(F)F | 97.7 µM (active) [middle of 4 runs] |  |
| CCNc1nc(NC(C)C)nc(SC)n1 |  | inactive |
| O=C(O)C(F)(F)C(F)(F)C(F)(F)C(F)(F)C(F)(F)C(F)(F)C(F)(F)C(F)(F)F | 33.4 µM (active) and 89.8 µM (active) and 34 µM (active) |  |
| CCSC(=O)N(CC)C1CCCCC1 |  | inactive |
| Cc1cc2c3c(c1)C(c1ccccc1)=N[C@@H](NC(=O)c1ccncc1)C(=O)N3CC2 |  | inactive |
| O=C(O)C(F)(F)C(F)(F)C(F)(F)C(F)(F)C(F)(F)C(F)(F)C(F)(F)C(F)(F)C(F)(F)F | 47.5 µM (active) and 14.8 µM (active) | inactive |
| ClC(Cl)=C(c1ccc(Cl)cc1)c1ccc(Cl)cc1 | 31.7 µM (active) and 78.5 µM (active) and 27.1 µM (active) | inactive |
| Cc1ccccc1O |  | inactive |
| C[C@]12CCC(=O)C=C1CC[C@@H]1[C@@H]2CC[C@]2(C)C(=O)CC[C@@H]12 |  | inactive |
